From PubChem BioAssay AID2796 (The Scripps Research Institute Molecular Screening Center, 2010)
Hit rate of the full screen: of about 320,000 compounds, about 8,000 (2.5%) were called active. No stated cut-off is given here; in the data, active means activation above about 47%; inactive means the rest. The list comes from a sample in which actives are over-represented; it also holds similar structures and randomly drawn compounds.

Each molecule was assayed against Aryl hydrocarbon receptor (Homo sapiens) (UniProt P35869) (assay: AHR activators, primary screen, cell-based, luminescence, luciferase reporter, human (AID 2796;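 further: 0% = vehicle wells and 100% = reference agonist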)). Details: AHR-responsive luciferase reporter cells, at 5 µM, active compounds read high.
Aryl hydrocarbon receptor (Homo sapiens), sequence (P35869 whole entry, looked up): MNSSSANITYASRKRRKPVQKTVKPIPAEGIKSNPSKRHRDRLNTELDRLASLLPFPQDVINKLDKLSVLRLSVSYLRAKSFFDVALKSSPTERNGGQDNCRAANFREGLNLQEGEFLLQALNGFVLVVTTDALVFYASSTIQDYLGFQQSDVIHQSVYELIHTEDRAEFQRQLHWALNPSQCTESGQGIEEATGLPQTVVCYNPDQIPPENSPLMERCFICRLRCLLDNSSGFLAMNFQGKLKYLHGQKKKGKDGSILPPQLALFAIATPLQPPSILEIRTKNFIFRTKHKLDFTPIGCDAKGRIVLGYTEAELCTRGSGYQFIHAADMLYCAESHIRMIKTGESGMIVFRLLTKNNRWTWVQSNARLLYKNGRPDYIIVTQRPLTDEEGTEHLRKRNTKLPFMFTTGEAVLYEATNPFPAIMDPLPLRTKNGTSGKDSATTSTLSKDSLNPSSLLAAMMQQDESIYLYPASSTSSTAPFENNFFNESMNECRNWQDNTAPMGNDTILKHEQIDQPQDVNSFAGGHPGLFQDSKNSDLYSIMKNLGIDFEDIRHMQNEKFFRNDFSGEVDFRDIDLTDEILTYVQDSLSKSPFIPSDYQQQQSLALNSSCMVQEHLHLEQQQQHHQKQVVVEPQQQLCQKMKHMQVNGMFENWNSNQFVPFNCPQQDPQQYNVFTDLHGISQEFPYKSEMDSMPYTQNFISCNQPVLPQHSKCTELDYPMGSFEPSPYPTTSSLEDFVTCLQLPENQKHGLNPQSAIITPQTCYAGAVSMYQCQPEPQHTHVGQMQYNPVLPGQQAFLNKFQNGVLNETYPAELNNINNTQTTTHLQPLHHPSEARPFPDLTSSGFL

activation, inactive:
Cc1ccc(N=Cc2c(O)cc(C)oc2=O)c(C)c1 -0.65%
CC(OC(=O)CN1C(=O)c2ccccc2C1=O)C(=O)c1ccccc1 (stereo unspecified) 0.4%
O=C(CCc1ccccc1)Nc1ncc([N+](=O)[O-])s1 6.21%
Cc1cc(C(=O)NNS(=O)(=O)c2ccccc2C(F)(F)F)nn1C(C)(C)C 33.2%
COc1ccc(C(=O)Nc2ccccc2C(=O)N/N=C/c2ccc(O)c(OC)c2)cc1 8.36%
CCN(Cc1nc2ccccc2c(=O)[nH]1)Cc1cc(=O)oc2cc(C)c(C)cc12 0.64%
CCCCCCSc1ccc(-c2nc3ccc(Cl)cn3c2NCc2ccccc2)cc1 1.54%
COC(=O)c1ccc(/C=N/N2C(C)CCCC2C)cc1 (stereo unspecified) -0.9%
CCCc1cc(-c2nc(-c3ccc(C)cc3)cs2)ccn1 23.7%
CC(=O)Nc1ccc(S(=O)(=O)NCCC(=O)N2CCN(c3ccccc3Cl)CC2)cc1 0.74%
CCc1nnc(NC(=O)/C=C/c2ccc(C)o2)s1 28.2%
CCCCn1c(N)c(N(CCOC)C(=O)CSCC(=O)Nc2cccc(C)c2)c(=O)[nH]c1=O 1.66%
O=C(CCNC(=O)c1ccccc1)Nc1nc2ccccc2s1 24.7%
CC(=O)Nc1nc(N(C)C)nc(N(C)C)n1 -2.86%
COc1ccc(/C=N/NC(=O)c2cc(-c3cccc(C)c3)nc3ccccc23)cc1O 21.2%
O=C(COC(=O)/C=C/c1cccc(Cl)c1)NCc1cccs1 1.89%
Cc1cc(C)nc(SCc2nnc(SCC(=O)OC3CCCCC3)o2)n1 0.2%
CC(=O)n1cc([C@H]2C=C(C(=O)N3CCOCC3)O[C@@H](OCc3ccc(CO)cc3)C2)c2ccccc21 3.74%
O=C(O)c1cccc(NC(=S)N/N=C/c2c[nH]c3ccccc23)c1 22%
O=C1c2ccccc2C(=O)C1c1ccccc1F 1.57%
COc1ccc(NC(=O)COC(=O)c2n[nH]c3ccccc23)c(OC)c1 23.3%
Cn1c(Nc2cccc(Cl)c2)nc2ccccc21 -1.72%
COc1ccc(N(C(=O)CNC(=O)c2ccco2)C(C(=O)NCC2CCCO2)c2ccccc2)cc1Cl (stereo unspecified) -0.46%
COC(=O)CSc1ccc2nnc(CCNS(=O)(=O)c3ccc(C)cc3)n2n1 0.87%
CC(C)OC(=O)CN1CCN(c2ccc(Cl)cc2)CC1 1.24%
CCc1nn(-c2cc(Oc3cccc4ccccc34)nc(-c3ccccc3)n2)c(N)c1C#N 10.9%
COc1ccccc1Cn1c(C)nnc1-c1cnn(C)c1N 4.53%
CC(C)(C)OC(=O)CNC(=O)c1[nH]cnc1C(=O)N[C@@H](CCCCN)C(=O)OC(C)(C)C 0.13%
COC(=O)c1c(C)oc2ccc(N(C(=O)Oc3ccccc3)S(=O)(=O)c3ccccc3)cc12 -0.17%
CCCCNC(=O)C1CCCNC1=O (stereo unspecified) -1.12%
COC(=O)c1ccc(NC(=O)Nc2ccc(C)cc2)cc1 1.57%
Cc1ccc(C)c(S(=O)(=O)N2CCCOC2CNC(=O)C(=O)NC2CCCCC2)c1 (stereo unspecified) 2.26%
O=C(Nc1cccnc1)c1cc([N+](=O)[O-])ccc1Cl 0.88%
O=C1CCc2cc(S(=O)(=O)Nc3ccc(C(F)(F)F)cc3)cc3c2N1CC3 -2.33%
Cc1ccc(/C=N/NC(=O)Cn2nc(C)c(Br)c2C)o1 2.15%
CSc1ccc(/C=N/NC(=O)c2cccc(Cl)c2)cc1 13.9%
COC(C(=O)Nc1ccc(S(=O)(=O)Nc2ccc(C)c(C)c2)cc1)c1ccccc1 (stereo unspecified) -0.6%
Cc1nn(C)c(Cl)c1CN1CCC(Oc2ccc(C(=O)N3CCCC3)cc2)CC1 -2.1%
COc1ccc(Cl)cc1-n1c(=S)sc2c(=O)n(-c3ccc(F)cc3)c(SCC(=O)O)nc21 3.11%
CCCCC(CC)CNCc1cccn1CCN1CCOCC1 (stereo unspecified) 1.27%
CN(C(=O)CSc1nncc2ccccc12)C1CCCCC1 8.04%
O=C(COC(=O)c1ccc[nH]c1=O)Nc1ccc2c(c1)OC(F)(F)O2 0.45%
COc1cccc(NC(=O)Cn2cnc3sc(C)c(S(=O)(=O)N4CCN(C)CC4)c3c2=O)c1 3.14%
CCOC(=O)N1CCN(Cc2nc3ccc([N+](=O)[O-])cc3c(=O)n2-c2cccc(OC)c2)CC1 32.6%
CCOC(=O)CCc1c(C)c(C#N)c2[nH]c3ccccc3n2c1=O 4.77%
O=C(O)c1ccccc1-c1ccccc1C(=O)Nc1ccccc1Br 0.17%
COc1ccc(CCNC(=O)C(=O)NCC2OCCN2S(=O)(=O)c2cccs2)cc1OC (stereo unspecified) -2.65%
COc1ccccc1NC(=O)CCCc1c[nH]c2ccccc12 6.67%

activation, active:
Brc1ccc(Nc2c3c(nc4ncnn24)CCC3)cc1 104%
COc1ccc(-c2csc(Cc3nc(O)cs3)n2)cc1 47.5%
COc1cccc2sc(Nc3nc(C)c(C(C)=O)s3)nc12 67.4%
CCc1ccc2oc(-c3ccc(N)cc3)nc2c1 78.3%
NNC(=O)c1oc2nc(-c3ccccc3)cc(-c3ccco3)c2c1N 76.1%
O=S(=O)(O)Oc1c[nH]c2ccccc12 66.7%
Cc1ccc(C(=O)NC(=S)NCc2cccnc2)cc1 70.4%
c1ccc2[nH]c(-c3nc4ccccc4[nH]3)nc2c1 71.2%
COc1cccc(-n2c(=S)[nH]c3c(oc4ccccc43)c2=O)c1 64.8%
COCc1cc(C)nc(Nc2cc(C)ccc2C)c1C#N 52.2%
CNC(=O)c1ccc2nc(NC(C)=O)sc2c1 84.2%
O=C(c1cncc(Br)c1)N1CCN(c2ccc([N+](=O)[O-])cc2)CC1 52.5%
CC(Sc1nc2cc(Cl)ccc2s1)C(=O)Nc1ccc2c(c1)OCO2 (stereo unspecified) 65.3%
